The text below walks through data of PubChem BioAssay AID2546 (National Center for Advancing Translational Sciences (NCATS), 2010).

Screen size: about 310,000 compounds; about 11,000 (3.5%) were called active. Roughly 8% stayed inconclusive and do not appear here. What follows is part of a selection rich in actives, with near analogues and random picks from the rest. A number with no mark means an inactive call. Calls come from the whole dose curve; as a rule, active = well fitted inhibition curve with a large enough effect; inconclusive = small, poorly fitted or top-dose-only effect, or effect the other way; inactive = flat fitted curve, though single readings scatter.
% is set by controls: 0 for no effect and ±100 for the full control effect; potency is the fitted concentration of half-maximal effect.

A short description of the test: VP16 counterscreen qHTS for inhibitors of ROR gamma transcriptional activity. Note: nearly all actives have a fitted effect of over 50% in size. To be noted: Drosophila S2 Gal4-VP16 UAS-luciferase, luminescence, 20 h; series mostly up to 53.6 µM; activity, negative = inhibition: at the top concentration. An excerpt: NIH Molecular Libraries Probe Production Network [MLPCN]
NIH Chemical Genomics Center [NCGC]
Assay Provider: Dan Littman, New York University
The retinoic acid-related orphan receptor (ROR) gamma is a transcription factor that has a central role in the differentiation of Th17 cells, a subset of T helper cells that secrete the inflammatory cytokines IL-17, IL-17F, and IL-22. Th17 cells have been implicated in graft versus host disease, autoimmune disease and asthma. ROR gamma is induced in naive T helper cells in the presence of TGF-beta combined with IL-6, IL-21, or IL-23, and thereafter directs the expression of the Th17 lineage cytokines. To identify nonspecific inhibitors, a Drosophila Schneider cell line was stably transfected with two vectors: a gene expressing a fusion of the Gal4 DNA binding domain and VP16 transactivation domain under the control of the metallothionine promoter and a Photinus luciferase reporter regulated by the Gal4 binding site enhancer, UAS. […] Small molecule inhibitors that inhibit components common to the RORgt and VP16 assays, such as the Gal4 DNA binding domain or the UAS luciferase reporter, will be active in both assays and thus scored as nonspecific.
For screening, 600 cells in 4 uL/well were dispensed into white solid 1536-well plates (Grenier) using a solenoid-based dispenser. Following transfer of 23 nL compound or DMSO vehicle by a pin tool, the plates were incubated 1 hr at ambient temperature, and 1 uL/well copper sulfate (700 uM final concentration) was added. The plates were centrifuged 15 s at 1000 RPM and incubated 20 hr at ambient temperature. After addition of 1.5 uL Photinus luciferase detection reagent, the plates were incubated 10 min at ambient temperature and then read by a ViewLux (Perkin Elmer) to detect luminescence.
In general terms: Counterscreens check selectivity or assay interference.
For the molecule `Cc1ccc(Nc2nc(-c3sc(NC(=O)c4ccccc4)nc3C)cs2)cc1`, the “activity, negative = inhibition” value is -2.11%. Still for that read-out and setting: the result for `CC(C)N(Cc1ccccc1)C(=S)Nc1ccc(OC(F)F)cc1` reads -5.97%. Regarding `CN1C/C(=C/c2cccs2)C(=O)/C(=C\c2cccs2)C1`, the “activity, negative = inhibition” value was 0.426%. Same read-out and setting: under `CC(=O)c1cccc(NC(=O)CN2C(=O)c3cccnc3Oc3ccc(Cl)cc32)c1` stands 8.7%. Turning to `O=C1N=C(N2CCCC2)S/C1=C\c1cccc(Br)c1`, the “activity, negative = inhibition” value was 13.8%. Same read-out and setting: under `COc1ccc2[nH]cc(CCN3C(=O)c4ccc(C(=O)O)cc4C3=O)c2c1` stands -9%.

With `N#C/C(=C(/O)COC(=O)COc1ccc(Cl)cc1)c1nc2ccccc2[nH]1`, the Potency is 12.6 µM (active).

Take `Cc1ccc(CS(=O)(=O)c2ncc(Cl)c(C(=O)Nc3nnc(C)s3)n2)cc1`: the Potency is 6.31 µM (active).

As for `O=c1oc2ccccc2cc1-c1csc(Nc2ccc(O)cc2)n1`, the “activity, negative = inhibition” value is 1.22%. In the case of `Cc1ccc(S(=O)(=O)N(CC(O)CN2CCCCC2)c2cccc([N+](=O)[O-])c2)cc1` (stereo not given), the “activity, negative = inhibition” value is -0.0234%. Same read-out and setting: the result for `O=C(CC(=O)Nc1ccc(Cl)c(Cl)c1)N/N=C/c1ccc(O)cc1` reads -6.4%; that for `COc1cc(C(=O)N2CCN(C3CCC(C)CC3)CC2)cc(OC)c1OC` (stereo not given), -7.5%; that for `CCOC(=O)C1(CCOC)CCN(Cc2cc3ccccc3s2)CC1`, 1.41%.

As for `COc1cc2cc(C(=O)N/N=C/c3cccc(OC)c3OC)[nH]c2cc1OC`, the “activity, negative = inhibition” value is 6.33%. Consider `C#CCN(N(C)c1ncc(C(F)(F)F)cc1Cl)S(=O)(=O)c1ccc2ccccc2c1`, for which the “activity, negative = inhibition” value is 5.11%.

As to `CCCc1nc(SCC(=O)N2CCCC2)c2c(=O)n(C)c(=O)n(C)c2n1`, the “activity, negative = inhibition” value is 7.13%. As to `Cn1nccc1C(=O)NC1CCCc2c1cnn2-c1ccccc1F` (stereo not given), the Potency was 1.41 µM (active).

Regarding `C[C@@H](NC(=O)OC(C)(C)C)c1nnc(S(=O)(=O)Cc2ccccc2)o1`, the Potency is 4.47 µM (active). For the molecule `Cc1nc2sc3c(c2c(=O)n1NC(=O)CCl)CCCC3`, the “activity, negative = inhibition” value is 0.993%. Take `O=c1c2ccccc2nc2n1C(CSCc1ccccc1)CS2` (stereo not given): the activity, negative = inhibition was 5.71% [at 0.365 µM].

As to `CC(C)CCN(C(=O)c1csnn1)C(C(=O)NC1CCCC1)c1ccccc1` (stereo not given), the “activity, negative = inhibition” value was 1.57%. Regarding `COc1cc2c(cc1OC)C(C)N(S(=O)(=O)c1cnc(Cl)c(Cl)c1)CC2` (stereo not given), the “activity, negative = inhibition” value is -0.844%. Take `CC(C)CC(=O)Nc1ccc(Cc2ccncc2)cc1`: the “activity, negative = inhibition” value is 2.31%. `COc1ccc(C(=O)Nc2ccccc2C(=O)N2CCN(c3ccccc3)CC2)cc1`: the “activity, negative = inhibition” value is -9.17%. Same read-out and setting: the result for `CCc1ccc(NC(=O)CN2CCC(C(=O)c3ccc(OC)cc3)CC2)cc1` reads 0.735%; that for `COc1ccc(-c2nonc2NC(=O)c2oc3ccc(F)cc3c2C)cc1OC`, -10.6%. `Cc1ccc(CNC(=O)CCN2C(=O)[C@@H]3Cc4ccccc4CN3C2=O)cc1`: the “activity, negative = inhibition” value was -8.23%. Take `O=C(Cc1ccccc1)NC(=S)Nc1ccc(N2CCCCC2)cc1`: the Potency is 3.55 µM (active). As for `C=CCNC(=S)N/N=C/c1ccc(OCc2ccccc2)cc1`, the “activity, negative = inhibition” value is 11.6%.

As to `Cc1noc(C)c1C(=O)OCC(=O)/C=C1\N(C)c2ccccc2C1(C)C`, the “activity, negative = inhibition” value is -5.14%.

With `C=CCn1c(-c2ccc3[nH]c(C)c(C)c3c2)n[nH]c1=S`, the Potency was 12.6 µM (active). As for `O=C(CN1C(=O)C2C3CCC(C3)C2C1=O)Oc1ccc2ccccc2c1` (stereo not given), the “activity, negative = inhibition” value is -10.4%. Still for that read-out and setting: under `Cc1nc(NNC(=O)c2ccccc2)cc(-c2ccccc2)n1` stands -19.6%. As for `O=C(N/N=C/c1ccc(O)cc1)/C(=C/c1ccc([N+](=O)[O-])cc1)NC(=O)c1ccccc1`, the “activity, negative = inhibition” value was 6.42%. Take `CCn1c(SCC(=O)Nc2ccc(Br)cc2)nc2sc3c(c2c1=O)CCN(C)C3`: the “activity, negative = inhibition” value was 6.53%.

Take `O=C(Nc1ccc(Sc2ccc(Br)cc2)cc1)c1ccco1`: the Potency was 2.82 µM (active). With `Cc1onc(C(=O)Nc2ccc3c(c2)OCO3)c1[N+](=O)[O-]`, the “activity, negative = inhibition” value is -0.154%. `O=C(c1cc(COc2ccc(F)cc2F)on1)N1CCOCC1`: the “activity, negative = inhibition” value was 4.21%. Turning to `Cn1cc(S(=O)(=O)Nc2ccc(Cl)cc2Cl)c(=O)n(C)c1=O`, the “activity, negative = inhibition” value is -9.29%. With `CC(=O)C1(C)N(O)C(C)(C)C(c2cccs2)=[N+]1[O-]` (stereo not given), the Potency was 10 µM (active). Take `COc1cc(/C=C/C(=O)O)cc(S(=O)(=O)Nc2ccccc2C(=O)NCCc2ccccc2)c1OC`: the “activity, negative = inhibition” value is -14%. Still for that read-out and setting: the result for `COc1ccc(C(=O)NC2CC(C)(C)Cc3c2cnn3-c2ccccc2C)o1` (stereo not given) reads 1.14%; that for `O=C(Cc1ccccc1)Nc1ccc(C(=O)Nc2ccccc2C(=O)O)cc1`, 5.24%. For the molecule `CN(C)CCN(C(=O)C1=COCCO1)c1nc2ccc(Cl)cc2s1`, the “activity, negative = inhibition” value was 1.38%. Still for that read-out and setting: under `CCOCCCN(C)C1CCN(C(=O)c2oc3ccccc3c2NC(=O)COc2cccc(C)c2)CC1` stands -2.07%.

With `C/C(=N/NC(=O)c1ccncc1)c1ccc2c(c1)OCO2`, the “activity, negative = inhibition” value is 8.05%.

Take `COc1ccc(OC)c(C(=O)CSc2nnc(-c3cccs3)o2)c1`: the Potency was 15.8 µM (active). As for `COc1ccc(OC)c(NC(=O)c2ccc3c(c2)C(=O)N(c2ccc(OC(C)=O)cc2)C3=O)c1`, the “activity, negative = inhibition” value is -1.71%. On the same count and under the same terms, under `Cc1ccc(C(C)C)c(OCCSc2nc3ccccc3n2CC(=O)O)c1` stands 3.88%; under `COc1ccc(NC2CCCN(C(=O)c3ccncc3)C2)cc1` (stereo not given), 1.45%.
